Results on 18 molecules are retold here after PubChem BioAssay AID651642 (Sanford-Burnham Center for Chemical Genomics, 2012).

Active and inactive are the calls of the source.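 How the source made its calls: active means average half-effect concentration of 10 µM or less in every one of the four cell panels; inactive means the rest.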

The test has as its system H9c2. Kind of test: cardiomyocyte survival under oxidative or metabolic stress – cell-based, panel, H9c2 and HL-1, H2O2, 2-deoxyglucose, ATP luminescence, SAR follow-up (AID 651642). The note with it: H9c2/HL-1 cardiomyocyte H2O2 oxidative damage, mean of runs, with H2O2.
Turning to `CCOC(=O)c1ccc(NC(=O)c2cc(-c3cc(OC)c(OC)c(OC)c3)nc3ccccc23)cc1`, the call was inactive.

For `COc1cc(-c2cc(C(=O)NCC(=O)Nc3ccc(C(C)=O)cc3)c3cc(C)ccc3n2)cc(OC)c1OC`, the molecule was called active.

On to `COc1cc(-c2cc(C(=O)Nc3cccc(C(=O)O)c3)c3ccccc3n2)cc(OC)c1OC`, for which the outcome was inactive.

On to `COc1cc(-c2cc(C(=O)NCC(=O)Nc3cccc(C(C)=O)c3)c3cc(F)ccc3n2)cc(OC)c1OC`, for which the result was active.

On to `COc1cc(-c2cc(C(=O)Nc3cccc(C(C)=O)c3)c3cc(C)ccc3n2)cc(OC)c1OC`, for which the outcome was active.

With `COc1cc(-c2cc(C(=O)NCC(=O)O)c3ccccc3n2)cc(OC)c1OC`, the outcome was inactive.

Consider `CCOC(=O)c1cccc(NC(=O)c2cc(-c3cc(OC)c(OC)c(OC)c3)nc3ccc(C)cc23)c1`, for which the outcome was active.

Consider `COc1ccc2nc(-c3cc(OC)c(OC)c(OC)c3)cc(C(=O)NCC(=O)Nc3ccc(C(C)=O)cc3)c2c1`, for which the molecule was called active.

On to `COc1ccc2c(c1OC)C(=O)N1c3ccccc3C(=O)N(Cc3ccc(C)cc3)C21` (stereo not drawn), for which the result was inactive.

On to `COc1cc(-c2cc(C(=O)Nc3cccc(C(C)=O)c3)c3ccccc3n2)cc(OC)c1OC`, for which the molecule was called inactive.

Consider `COc1cc(-c2cc(C(=O)NCC(=O)Nc3cccc(C(C)=O)c3)c3cc(Br)ccc3n2)cc(OC)c1OC`, for which the molecule was classed as active.

As to `COc1cc(-c2cc(C(=O)Nc3cccc(-c4nn[nH]n4)c3)c3ccccc3n2)cc(OC)c1OC`, the call was inactive.

Regarding `COc1ccc2c(c1OC)C(=O)N1c3ccccc3C(=O)N(Cc3ccncc3)C21` (stereo not drawn), the molecule was called inactive.

As for `COc1cc(-c2cc(C(=O)NCC(=O)Nc3cccc(C(C)=O)c3)c3cccc(Cl)c3n2)cc(OC)c1OC`, the molecule was called active.

In the case of `COC(=O)CNC(=O)c1cc(-c2cc(OC)c(OC)c(OC)c2)nc2ccccc12`, the call was inactive.

In the case of `COc1cc(-c2cc(C(=O)NCC(=O)Nc3ccc(C(C)=O)cc3)c3cc(F)ccc3n2)cc(OC)c1OC`, the result was inactive.

As to `CCOC(=O)c1cccc(NC(=O)c2cc(-c3cc(OC)c(OC)c(OC)c3)nc3ccccc23)c1`, the molecule was called inactive.

`COc1cc(-c2cc(C(=O)Nc3cccc(C(=O)NC4CC4)c3)c3ccccc3n2)cc(OC)c1OC`: the call was active.
